In the library only some 1.6% were active in any assay of this set; here they are far more common.
NALP1 yeast inh – NALP1 inhibition | S. cerevisiae NALP1/ASC/caspase-1 growth, X-gal OD620, 72 h | 280,000 tested, 0.61% active | inhibition, % at 10 µM; in the data active = inhibition mostly above about 24%, no sharp cut-off; inactive = mostly below about 32%
CR mimetic SO – lowers age-related superoxide in aged yeast cells. S. cerevisiae aged cells, superoxide DHE fluorescence; hits give low values. superoxide response (% of plate mean), % at 10 µM. 330,000 tested, 0.18% active;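 active = superoxide response under a set limit, about three screen SD below normal, cut at about 65% in these data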;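 note: yeast aged for seven days with compound at 30 °C before DHE staining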
PERK inh – human PERK inhibition, primary cell-based screen; 220,000 tested, 0.17% active; CHO PERK-DD fusion, SEAP luminescence translation reporter; Q9NZJ5; inhibition, % at 5.6 µM;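 active = inhibition above the mean inhibition of all tested compounds plus 3 SD, set separately per screening campaign, cut at about 2.9% in these data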;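 note: PERK kinase domain activated by AP20187 dimerizer at 100 nM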
NLRP3 yeast inh – inhibitors of NALP3 inflammasome in yeast; 330,000 tested, 0.39% active; inhibition, % at 10 µM; Yeast reconstituted NLRP3/ASC/caspase-1, beta-gal luminescence, 24 h; AID 2825;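 active = inhibition of 50% or more; inactive = inhibition below 50%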
V-ATPase pHluor – yeast V-ATPase proton transport regulation by pHLuorin. S. cerevisiae, pHLuorin cytosolic pH fluorescence. response, % at 10 µM. 350,000 tested, 0.37% active. AID 504577; in the data active = response mostly above about 7.3%, no sharp cut-off; inactive = mostly below about 5.4%; note: actives read high
Rce1 inh – inhibitors of yeast Ras-converting enzyme; Q03530; yeast membranes, quenched prenylated peptide cleavage fluorescence; calls only; 290,000 tested, 0.27% active; AID 2563;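 active = fall in fluorescence gain of 50% or more versus controls, with final raw signal at or below 3038400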
Target sequence (Q03530 whole entry, looked up): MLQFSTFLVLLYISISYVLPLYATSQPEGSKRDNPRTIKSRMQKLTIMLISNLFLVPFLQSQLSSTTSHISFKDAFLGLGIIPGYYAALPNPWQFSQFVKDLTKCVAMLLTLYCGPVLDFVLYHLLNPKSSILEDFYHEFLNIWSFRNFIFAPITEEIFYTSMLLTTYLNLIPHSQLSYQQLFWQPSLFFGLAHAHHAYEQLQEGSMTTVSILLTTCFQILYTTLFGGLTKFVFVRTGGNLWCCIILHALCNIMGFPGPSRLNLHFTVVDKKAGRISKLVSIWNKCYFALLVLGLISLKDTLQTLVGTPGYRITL
VATPase regulator – regulators of yeast V-ATPase proton transport; shares compounds with V-ATPase pHluor; S. cerevisiae pHLuorin cytosolic pH; response, % at 10 µM; 980 tested, 2% active; AID 602197; in the data active = response above about 24%
A number is an active result; 0 = inactive; - = not tested or not shown; + = active, no number.

SMILES | NALP1 yeast inh | CR mimetic SO | PERK inh | NLRP3 yeast inh | V-ATPase pHluor | Rce1 inh | VATPase regulator
COc1ccc(NC(=O)CNCc2cccs2)c(OC)c1 | - | - | - | - | 0 | - | -
Cc1cc(C)c(OCC(=O)Nc2nc3ccccc3[nH]2)c(C)c1 | 0 | 0 | 0 | 0 | 9.7 | 0 | 0
Cc1ccc(-n2ncc(-c3n[nH]c(=S)o3)c2N)cc1C | - | - | - | - | 0 | - | -
COc1ccccc1N1CC(C(=O)Nc2ccccc2N2CCCC2)CC1=O (stereo unspecified) | - | 0 | - | 0 | 7.6 | 0 | 0
CCC(=O)NCc1c(Cl)cccc1-n1cccc1 | 0 | 0 | 0 | 0 | 0 | 0 | -
Cc1ccc(NC(=O)Cn2cccc2)cc1C | 0 | 0 | 0 | 0 | 0 | 0 | -
CCOC(=O)c1cnn2c(N)c(C#N)cnc12 | 0 | 0 | 0 | 0 | 0 | 0 | -
O=C(NCc1ccco1)Nc1ccc(Br)cc1 | 0 | 0 | 0 | 0 | 11 | 0 | 0
COC(=O)N/N=C/c1cn(Cc2ccccc2F)c2ccccc12 | 0 | 0 | 0 | 0 | 10 | - | 0
O=C1CCC(=O)N1c1nc2nc(-c3ccccc3)cc(=O)n2[nH]1 | 0 | 0 | 0 | 0 | 0 | 0 | -
COc1c(Cl)cnn(-c2ccccc2)c1=O | - | 0 | 0 | 0 | 0 | 0 | -
C[C@H]1CN([C@@H](C)CO)S(=O)(=O)c2ccc(Br)cc2O[C@@H]1CN(C)C(=O)Cc1cccnc1 | - | - | - | - | 0 | - | -
O=C(NCC(c1ccco1)N1CCCC1)c1sc2cc(F)ccc2c1Cl (stereo unspecified) | - | 0 | - | 0 | 8.6 | - | 0
Nc1ccc(C(=O)OCc2csc(-c3ccccc3)n2)cc1[N+](=O)[O-] | 0 | 0 | 0 | 0 | 10 | 0 | 0
CN(Cc1ccccc1)C(=O)c1ccc(NC(=O)Cc2ccc(NC(=O)C3CCN(C(=O)c4ccccc4)CC3)cc2)cc1 | - | - | - | - | 0 | - | -
CCOC(=O)N1CCN(C(=O)c2cc3n(n2)C(C(F)(F)F)CC(c2ccc4c(c2)OCO4)N3)CC1 (stereo unspecified) | 0 | 0 | - | 0 | 7.4 | 0 | 0
CCn1c(SCC(=O)NC2CCCC2)nnc1-c1c[nH]c2ccccc12 | 0 | 0 | 0 | 0 | 13 | 0 | 0
Cc1ccc(C(=O)CN2C(=O)C(C)Oc3ccccc32)cc1 (stereo unspecified) | 0 | 0 | 0 | 0 | 0 | 0 | -
Cc1[nH]c2ccccc2c1C(=O)C(=O)NCc1nnnn1-c1ccc(F)cc1 | - | - | - | - | 0 | - | -
CCn1cc(C(=O)NCc2ccco2)c(=O)c2ccc(C)nc21 | 0 | 0 | - | 0 | 6.7 | 0 | 0
CCOC(=O)N1CCC(c2cc(=O)n3[nH]c(C)c(-c4ccc(F)cc4)c3n2)CC1 | 0 | 0 | 0 | 0 | 0 | 0 | -
CCc1noc(C)c1C(=O)N1CCN(S(=O)(=O)c2cccs2)CC1 | - | 0 | - | 0 | 7.1 | 0 | 0
CN(C)/C=N/c1sc2c(c1C#N)CCCC2 | 0 | 0 | 0 | 0 | 11 | 0 | 0
Nc1cc(C(=O)OCC(=O)NCCC2=CCCCC2)ccc1Cl | - | 0 | - | 0 | 0 | - | -
O=C1/C(=C/C=C/c2ccco2)SC(=S)N1c1ccc(O)cc1 | - | 0 | 0 | 0 | 0 | 0 | -
SMILES | NALP1 yeast inh | CR mimetic SO | PERK inh | NLRP3 yeast inh | V-ATPase pHluor | Rce1 inh | VATPase regulator
C[C@@H]1CN([C@H](C)CO)C(=O)CCCn2nncc2CO[C@H]1CN(C)Cc1ccc(O)cc1 | - | - | - | - | 0 | - | -
COc1ccc(C)cc1S(=O)(=O)N1CCCC(N2CCN(c3ccccc3)CC2)C1 (stereo unspecified) | - | - | - | - | 0 | - | -
COc1ccc([C@H]2C[C@@H](O)[C@H](n3cc(C4CC4)nn3)CN2C(=O)C2CCCCC2)cc1 | - | - | - | - | 0 | - | -
O=C(Nc1ccc2cccnc2c1)c1ccc(Br)cc1 | 0 | 0 | - | 0 | 0 | 0 | -
CC(SCc1ccccc1)C(=O)Nc1ccccc1Br (stereo unspecified) | 0 | 0 | - | 0 | 11.4 | 0 | 0
Cn1nc(NC(=O)C(C)(C)C)c2c(F)cccc21 | 0 | 0 | 0 | 0 | 11.9 | 0 | 0
O=C(CN1C(=O)C2CC=CCC2C1=O)Nc1nc(-c2ccc(F)c(F)c2)cs1 (stereo unspecified) | - | 0 | - | 0 | 0 | - | -
N#Cc1ccc(-c2csc(NNC(=O)c3ccccc3)n2)cc1 | 0 | 0 | 0 | 0 | 0 | 0 | -
COc1cc(C(=O)N(C)C2CCCCC2)cc(OC)c1OC | - | - | - | - | 0 | - | -
COc1cccc(CN(C)C[C@@H]2OCc3cnnn3CCCC(=O)N([C@@H](C)CO)C[C@H]2C)c1 | - | - | - | - | 0 | - | -
COc1ccc(-c2cc(C(=O)NCCCN3CCCC3=O)c3ccccc3n2)cc1 | - | 0 | - | 0 | 12 | + | 0
N=C1c2ccccc2CN1NC(=O)COc1ccc(Cl)cc1 | 0 | 0 | 0 | 0 | 11 | 0 | 0
COc1cc(C2Nc3ccccc3C(=O)N2c2ccc(Cl)cc2)c(Cl)cc1OCC(=O)O (stereo unspecified) | 0 | 0 | 0 | 0 | 0 | 0 | -
O=C(O)C1CC=CCC1C(=O)NNc1c(Cl)cc(Cl)cc1Cl (stereo unspecified) | 0 | 0 | 0 | 0 | 12 | - | 0
C=CC[C@H](CC(=O)N(CCO)Cc1ccccc1)C(=O)N[C@@H](COC(=O)[C@@H](CC=C)Cc1ccc(F)cc1)Cc1c[nH]c2ccccc12 | - | 0 | - | 0 | 0 | - | -
C[C@@H]1CN([C@@H](C)CO)S(=O)(=O)c2ccc(Br)cc2O[C@@H]1CN(C)Cc1cccnc1 | - | - | - | - | 0 | - | -
CCOC1(OCC)OC(c2ccccc2)=C(C#N)C(C=Cc2ccccc2)C1(OCC)OCC (stereo unspecified) | - | - | - | - | 0 | - | -
O=C(Cn1cc(C(=O)C(=O)N2CCOCC2)c2ccccc21)Nc1cccc(C(F)(F)F)c1 | - | - | - | - | 0 | - | -
N#Cc1cnc(=S)n(-c2cc(C(F)(F)F)cc(C(F)(F)F)c2)c1N | - | - | - | - | 0 | - | -
CC(C)c1ccc(C(=O)OCC(=O)Nc2cccc(S(=O)(=O)NC3=NCCC3)c2)cc1 | - | - | - | - | 7.2 | - | 0
Cc1nn(CC(=O)OCC(=O)NCCc2ccc(F)cc2)c(C)c1[N+](=O)[O-] | - | 0 | - | 0 | 9.9 | - | 0
Cc1nn(Cc2c(F)c(F)c(F)c(F)c2F)c(C)c1NC(=O)c1ccc(COc2ccccc2Cl)cc1 | 0 | - | 0 | - | 16 | 0 | 0
C[C@H]1CN([C@@H](C)CO)S(=O)(=O)c2ccc(C#Cc3cccnc3)cc2O[C@@H]1CN(C)C(=O)Nc1ccc2c(c1)OCO2 | - | - | - | - | 0 | - | -
Cc1ccc(NC(=O)COC(=O)c2ccco2)cc1S(=O)(=O)N1CCCCC1 | - | - | - | - | 0 | - | -
CCOC(=O)CSCC(=O)Nc1c(C(=O)C2CC2)oc2ccccc12 | 0 | 0 | 0 | 0 | 7.5 | 0 | 0
CC1(c2nnc(-c3ccncc3)o2)CC(c2ccc(Cl)cc2)=NO1 (stereo unspecified) | - | 0 | - | 0 | 0 | 0 | -
CCN1C(=O)[C@H]2[C@@H](c3ccc(OC)cc3)N[C@]3(CCCN(Cc4ccc(Br)cc4)C3=O)[C@H]2C1=O | - | - | - | - | 0 | - | -
